Measured values: PubChem BioAssay (NCATS)
Results filed as inconclusive are left out. Activity calls are given as the source filed them. Unless noted, calls come from the whole dose curve; as a rule, active = well fitted curve in the direction sought with a large enough effect; inconclusive = small, poorly fitted or top-dose-only effect, or another doubt; inactive = no such curve, though single readings can be large; an effect the other way counts as inactive or inconclusive.

Assays:
[1] = target: Luciferin 4-monooxygenase (Photinus pyralis) (UniProt P08659); assay: Firefly luciferase counterscreen qHTS: Assay Interference Panel against the NCATS CANVASS Library (AID 1347363); note: 0% is about no effect
Method in brief: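 Purified P. pyralis luciferase was added to compounds (11-point series) preincubated 15 min at room temperature with substrate containing 0.013 mM D-luciferin and 0.013 mM ATP; luminescence was read after 5 min.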

[2] = G06 Cancer Cell Toxicity qHTS against the NCATS CANVASS Library (AID 1347368); note: nearly all actives have a fitted effect of over 60% in size; note: potency is the fitted concentration of half-maximal effect
Method in brief: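 Cytotoxicity toward canine glioma G06 cells is scored from cellular ATP via luminescence after 72 hr compound exposure at 500 cells/well.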

[3] = qHTS for Hypoxia signaling pathway (HIF-1) antagonists against the NCATS CANVASS Library (AID 1347374); note: nearly all actives have a fitted effect of over 60% in size; note: potency is the fitted concentration of half-maximal effect;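 for activity change, negative = inhibition: HRE-bla ME-180 cells stimulated with cobalt chloride to stabilize HIF-1alpha; % is set by controls: 0 for no effect and ±100 for the full control effect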
Method in brief: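 HRE-bla ME-180 cells (2,000/well, 0.5% dialyzed FBS) were pre-incubated 5 h, then given an 11-point compound series plus CoCl2 (60 uM solution as added) for 17 h at 37C. CCF4 β-lactamase read (ex 405, em 460/530 nm) after 2 h at RT.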

[4] = qHTS for Antimalaria activity screened against the NCATS CANVASS Library (AID 1347380); note: nearly all actives have a fitted effect of over 40% in size; note: potency is the fitted concentration of half-maximal effect;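 for activity change, negative = inhibition: Plasmodium falciparum strain Dd2 asexual parasites grown in red blood cells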
Method in brief: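 Growth inhibition of asexual erythrocytic P. falciparum Dd2 was quantified by SYBR Green DNA staining. Cultures grew 72 h with compound (11-point series) in hypoxic gas at 37C; lysis and staining lasted 18 h.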

[5] = qHTS for activators of Nrf2/ARE signaling pathway screened against the NCATS CANVASS Library (AID 1347391); note: nearly all actives have a fitted effect of over 60% in size; note: potency is the fitted concentration of half-maximal effect
Method in brief: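 Cells carrying an ARE-driven beta-lactamase reporter (HepG2 background) are dosed for 16 h, then stained with CCF4. Cell viability in the same wells is measured by CellTiter-Glo luminescence.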

[6] = qHTS for inhibitors of Wild type Zika virus screened against the NCATS CANVASS Library (AID 1347396);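 note: ATP luminescence of surviving cells so rescue from viral cell killing; % is set by controls: 0 for no effect and ±100 for the full control effect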
Method in brief: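 Protection against wild-type Zika cytopathic effect is measured in African green monkey Vero 766 cells exposed to an 11-point compound series. Surviving cells are quantified by CellTiter Glo luminescence after 72 h.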

[7] = HPAF-II 12hr Apoptosis Induction qHTS against the NCATS CANVASS Library (AID 1347358); note: potency is the fitted concentration of half-maximal effect
Method in brief: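 Apoptosis in HPAF-II pancreatic cancer cells is scored as caspase 3/7 luminescence following a 12-hour exposure to an 11-point compound series.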

[8] = HPAF-II 18hr Apoptosis Induction qHTS against the NCATS CANVASS Library (AID 1347360); note: potency is the fitted concentration of half-maximal effect
Method in brief: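 HPAF-II cells at 500/well were exposed for 18 h at 37 C to an 11-point compound series. Caspase-3/7 activity was read by Caspase-Glo luminescence after 15 min at RT.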

[9] = HEK293 12hr Apoptosis Induction qHTS against the NCATS CANVASS Library (AID 1347361); note: potency is the fitted concentration of half-maximal effect
Method in brief: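 HEK293 cells (500/well) were exposed to an 11-point qHTS concentration series for 12 hours at 37 degrees C. Caspase-3/7 activity was then read by DEVD-substrate luciferase luminescence after 15 min at room temperature.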

[10] = target: Cytochrome P450 3A4 (Homo sapiens) (UniProt P08684); assay: qHTS Assay for Inhibitors and Substrates of Cytochrome P450 3A4 (AID 884); note: % is set by controls: 0 for no effect and ±100 for the full control effect; nearly all actives have a fitted effect of over 50% in size
Method in brief: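 20 nM human CYP3A4 with 25 uM Luciferin-PPXE (at KM) in 200 mM KPO4, preincubated 10 min with compound; NADPH regeneration started a 60 min RT reaction. Luciferin detected by luminescence, normalized to 57 uM ketoconazole as full inhibition.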

[11] = qHTS Assay for Lipid Storage Modulators (AID 1519; calls by dose curve; for activity change, negative = inhibition: % is set by controls: 0 for no effect and ±100 for the full control effect); conditions: Drosophila S3 cells, BODIPY lipid droplet/cell ratio, laser cytometry, cells loaded with oleic acid
Method in brief: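 Cells seeded at 5,000 per well were treated with compounds over a concentration series and loaded with oleic acid (400 uM, as added). Lipid droplet fluorescence (488 nm excitation, 500-530 nm channel) was read by laser-scanning cytometry and normalized to 20 uM Triacsin C.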

Sequence of Luciferin 4-monooxygenase (Photinus pyralis) (P08659 whole entry, looked up): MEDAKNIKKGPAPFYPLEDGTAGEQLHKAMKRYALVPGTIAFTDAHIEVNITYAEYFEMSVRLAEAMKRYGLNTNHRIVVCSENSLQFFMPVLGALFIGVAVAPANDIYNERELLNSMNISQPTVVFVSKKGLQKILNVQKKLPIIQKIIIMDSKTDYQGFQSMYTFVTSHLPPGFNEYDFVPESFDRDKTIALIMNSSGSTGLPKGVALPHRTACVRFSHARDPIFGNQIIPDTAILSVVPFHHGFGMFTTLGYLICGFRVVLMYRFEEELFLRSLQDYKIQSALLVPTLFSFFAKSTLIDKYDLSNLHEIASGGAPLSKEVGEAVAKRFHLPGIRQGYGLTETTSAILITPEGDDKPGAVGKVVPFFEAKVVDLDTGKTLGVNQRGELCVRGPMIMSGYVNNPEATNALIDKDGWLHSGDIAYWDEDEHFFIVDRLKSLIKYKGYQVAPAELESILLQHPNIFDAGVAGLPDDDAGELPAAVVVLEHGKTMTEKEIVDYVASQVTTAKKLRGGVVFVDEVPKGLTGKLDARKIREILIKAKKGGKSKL
Sequence of Cytochrome P450 3A4 (Homo sapiens) (P08684 whole entry, looked up): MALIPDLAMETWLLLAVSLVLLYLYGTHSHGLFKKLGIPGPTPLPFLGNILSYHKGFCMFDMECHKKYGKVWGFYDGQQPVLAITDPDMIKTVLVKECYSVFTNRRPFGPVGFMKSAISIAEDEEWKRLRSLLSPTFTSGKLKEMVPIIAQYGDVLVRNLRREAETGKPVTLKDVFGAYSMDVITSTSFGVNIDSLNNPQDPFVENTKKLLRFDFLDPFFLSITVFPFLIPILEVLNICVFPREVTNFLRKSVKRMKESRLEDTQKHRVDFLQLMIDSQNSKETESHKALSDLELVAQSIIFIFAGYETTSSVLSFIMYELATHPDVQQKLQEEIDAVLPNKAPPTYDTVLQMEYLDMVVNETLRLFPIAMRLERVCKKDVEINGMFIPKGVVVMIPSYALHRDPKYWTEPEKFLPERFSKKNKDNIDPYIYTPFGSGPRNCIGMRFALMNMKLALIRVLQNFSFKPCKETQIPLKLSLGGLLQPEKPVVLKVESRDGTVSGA

CN1C(=O)C2C(N=CN2C)N(C)C1=O (configuration not stated)
inactive: Potency [1] | Potency [2] | Potency [3] | Potency [4] | Potency [5] | Potency [6]

C/C=C/C(=O)[C@@H](C)C1=CC(=O)C2=C(O[C@@]34CC[C@H](O)C(C)(C)[C@@H]3CC[C@H](C)[C@@]4(C)C2)C1=O
active: Potency [2] 3.32 µM | Potency [3] 2.11 µM | Potency [5] 1.86 µM
inactive: Potency [1]

CNc1ccc(Cl)cc1C(=O)OC[C@]1(C)[C@H]2CC[C@]3(C)[C@@H](C[C@@H](OC)[C@H](C)[C@H]3C3=C(O)C(=O)OC3O)[C@]2(C)CC[C@H]1O (some centres not stated)
inactive: Potency [7] | Potency [8] | Potency [9] | Potency [4] | Potency [5]

C=C[C@]1(C)CC[C@@H]([C@H](C)C(=O)OCC)O1
inactive: Potency [7] | Potency [8] | Potency [9] | Potency [3] | Potency [6]

C/C=C/c1cc(OC)c2c(c1)[C@@H](C)[C@H](c1ccc(O)c(OC)c1)O2
inactive: Potency [8] | Potency [3] | Potency [4] | Potency [6]

CO[C@@H]1[C@H](O)[C@@H](C)O[C@@H](OC[C@@H]2C(C)OC(=O)/C=C/[C@H](C)C(O[C@@H]3O[C@H](C)CC4(OC(=O)O[C@@H]4C)C3O)[C@@H](C)CC(C)C(=O)CC[C@H]3OC23)[C@@H]1OC (some centres not stated)
inactive: Potency [1] | Potency [3] | Potency [4] | Potency [6]

COc1cc(/C=C/C(=O)O)ccc1O
inactive: Potency [10] | activity change, negative = inhibition ([11]; at 57.5 µM (top of the series)) 8.29% | Potency [8] | Potency [2] | Potency [3] | Potency [5]
17.5%: max response ([11]; measured here: lipid channel max response)
5.04%: max response ([11]; measured here: cell count channel max response)
active: Potency [4] 3.3 nM

CCCCCCCCCCCCCCC[C@H](O)C[C@@H](O)C[C@@H](O)C[C@@H](O)C[C@@H](O)C[C@H]1CC=CC(=O)O1
active: Potency [2] 2.64 µM | Potency [4] 3750 nM
inactive: Potency [1] | Potency [5]

CC1(C)[C@H](Br)CC[C@]23C[C@]4(C)C(=O)CC12C[C@H]34
inactive: Potency [1] | Potency [2] | Potency [3] | Potency [5] | Potency [6]

O=c1cc(-c2ccc(O)cc2)oc2c([C@@H]3OC(CO)[C@H](O)[C@@H](O)[C@H]3O)c(O)cc(O)c12 (some centres not stated)
active: Potency [4] 1.3 nM
inactive: Potency [9] | Potency [2] | Potency [3] | Potency [5] | Potency [6]

CN1C(=O)[C@]23SS[C@@]1(C)C(=O)N2[C@H]1Nc2ccccc2[C@]1(c1c[nH]c2ccccc12)[C@@H]3O
active: Potency [7] 590 nM | Potency [8] 469 nM | Potency [9] 5.26 µM | Potency [2] 0.296 µM | Potency [5] 1.86 µM

CN1CC[C@]2(c3cccc4c3N[C@@H]3N(C)CC[C@]43[C@@]34CCN(C)[C@@H]3Nc3c([C@]56CCN(C)[C@H]5Nc5ccccc56)cccc34)c3ccccc3N[C@H]12
inactive: Potency [9] | Potency [1] | Potency [5]
active: Potency [2] 2.64 µM

CC(C)=CCC[C@@H](C)[C@@H]1CC[C@@]2(C)C[C@H]3C(C)=CC(=O)[C@@H]3/C(C=O)=C\C[C@H]12
active: Potency [2] 16.6 µM
inactive: Potency [1] | Potency [5]

C[C@@]12CCC[C@@](C)(C(=O)O)[C@H]1CC[C@]13C[C@H]4C[C@H](O[C@@]4(C)C1)[C@H]32
inactive: Potency [7] | Potency [8] | Potency [9] | Potency [1] | Potency [2] | Potency [5]

C=C[C@@]1(C)CC[C@@H]([C@H](C)C(=O)/C=C/C(C)C)O1
inactive: Potency [9] | Potency [1] | Potency [4] | Potency [5] | Potency [6]

CCC1=C2CCCN3C(=O)O[C@H]([C@H]1OC(C)=O)[C@H]23
inactive: Potency [2] | Potency [3] | Potency [5]
active: Potency [4] 5.9 nM

C=C1C[C@@]23C=CC(=O)[C@@](C)(CCC(=O)Nc4c(OC5O[C@H](CO)[C@@H](O)[C@H](O)[C@H]5O)ccc(C(=O)O)c4O)C2C[C@@H]1CC3 (some centres not stated)
inactive: Potency [8] | Potency [1] | Potency [2] | Potency [3] | Potency [4] | Potency [5] | Potency [6]

CCCCCCCCC[C@@H]1C[C@@H]2CC[C@H]3[C@@H](C(=O)OCCCCN=C(N)N)[C@@H](C)N=C(N1)N23
inactive: Potency [8] | Potency [9] | Potency [5] | Potency [6]
active: Potency [2] 2.05 µM | Potency [4] 1640 nM

CCC[C@@H](C)/C=C(\C)[C@H](O)[C@H](C)/C=C/CC[C@@H](O)[C@H](C)[C@H](O)[C@H](C)[C@H](O)[C@H](C)[C@H]1O[C@H]([C@H](C)C(=O)O)CC[C@@H]1C
active: Potency [3] 2.98 µM | Potency [4] 5940 nM

C=C(NC(=O)c1csc(-c2nc3c(cc2O)-c2nc(cs2)C(=O)NC(C(C)O)C(=O)N/C(=C(\C)O)c2nc(cs2)C(=O)NC2c4nc(cs4)C(=O)NC(COC(=O)c4c5c6c(cccc6n4O)COC(=O)[C@@H](OC4C[C@](C)(O)[C@H](N(C)C)[C@H](C)O4)C2OC5)c2nc-3cs2)n1)C(N)=O (some centres not stated)
active: Potency [4] 334 nM
inactive: Potency [7] | Potency [1] | Potency [3] | Potency [5] | Potency [6]

CC1=CC[C@@]2(C[C@@H]1O)[C@@H](C(=O)O)CC[C@H]2C(C)C
inactive: Potency [9] | Potency [1] | Potency [2] | Potency [5] | Potency [6]

O=C(O)CC1OC(=O)c2c(O)cccc21 (configuration not stated)
inactive: Potency [7] | Potency [1] | Potency [5]

COc1ccc2cc(NC(=O)C3=NO[C@H]4[C@H](O)C=C[C@@H](Cl)[C@@]4(O)C3)c(=O)oc2c1OC
inactive: Potency [1] | Potency [4] | Potency [6]
active: Potency [2] 11.8 µM
